Results as given in publication PMC7862700, “An all-to-all approach to the identification of sequence-specific readers for epigenetic DNA modifications on cytosine”.

Assays:
Assay in all cases: DAPPL (digital affinity profiling via proximity ligation, sequencing); 10 mM Tris-HCl pH 7.5, 50 mM NaCl, 1 mM DTT, 4% glycerol, room temperature, 30 min; GST-TFs on glutathione beads, 16-mer random dsDNA library, 0.1% formaldehyde crosslink after washing; high values mean tight binding
FLI1 = biological target: T1, FLI1 (Homo sapiens, UniProt Q01543 1-452); conditions: protein: recombinant; tags: N-terminal GST; dsDNA, one strand shown
T1 sequence: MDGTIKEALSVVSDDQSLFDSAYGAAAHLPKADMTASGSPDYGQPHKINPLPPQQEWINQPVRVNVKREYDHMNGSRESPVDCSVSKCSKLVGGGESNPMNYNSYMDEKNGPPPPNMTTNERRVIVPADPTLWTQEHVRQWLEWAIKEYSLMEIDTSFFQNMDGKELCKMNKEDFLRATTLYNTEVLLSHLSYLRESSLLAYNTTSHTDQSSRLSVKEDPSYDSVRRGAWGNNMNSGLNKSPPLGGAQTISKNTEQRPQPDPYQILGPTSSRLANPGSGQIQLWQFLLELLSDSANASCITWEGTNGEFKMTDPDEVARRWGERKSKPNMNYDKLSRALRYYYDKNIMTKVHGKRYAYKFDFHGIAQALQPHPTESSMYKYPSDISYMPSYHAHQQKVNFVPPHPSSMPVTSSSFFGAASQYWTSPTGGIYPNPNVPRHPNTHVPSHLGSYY
In short: (§1)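 Human transcription factors fused to GST were expressed in yeast, captured on glutathione beads, given DNA barcodes and pooled with a GST-only negative control. Pools were incubated with 200 nmole of a 16-mer random double-stranded DNA library in Tris/NaCl/DTT/glycerol buffer at room temperature for 30 min. They were then washed, crosslinked with 0.1% formaldehyde, proximity-ligated (BsaI/T4 ligase, 1 h, 37 °C), PCR-amplified and sequenced on an Illumina NextSeq500. Binding signal is each 6-mer's read frequency for a factor divided by its frequency for the GST control.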

ELK1 = biological target: T2, ELK1 (Homo sapiens, UniProt P19419 1-428); conditions: protein: recombinant; tags: N-terminal GST; dsDNA, one strand shown
T2 sequence: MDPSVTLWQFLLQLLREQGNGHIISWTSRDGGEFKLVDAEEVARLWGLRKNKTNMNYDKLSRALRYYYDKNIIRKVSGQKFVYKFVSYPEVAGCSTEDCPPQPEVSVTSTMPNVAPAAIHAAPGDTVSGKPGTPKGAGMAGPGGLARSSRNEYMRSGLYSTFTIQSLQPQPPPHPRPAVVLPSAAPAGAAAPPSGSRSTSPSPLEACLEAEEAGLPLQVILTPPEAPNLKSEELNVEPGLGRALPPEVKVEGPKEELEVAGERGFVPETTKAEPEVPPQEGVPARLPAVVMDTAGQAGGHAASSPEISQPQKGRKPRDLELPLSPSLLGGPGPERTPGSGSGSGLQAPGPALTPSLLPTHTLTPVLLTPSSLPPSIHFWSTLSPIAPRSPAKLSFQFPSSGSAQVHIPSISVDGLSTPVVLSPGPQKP
In short: as §1

GABPA = biological target: T3, GABPA (Homo sapiens, UniProt Q06546 1-454); conditions: protein: recombinant; tags: N-terminal GST; dsDNA, one strand shown
T3 sequence: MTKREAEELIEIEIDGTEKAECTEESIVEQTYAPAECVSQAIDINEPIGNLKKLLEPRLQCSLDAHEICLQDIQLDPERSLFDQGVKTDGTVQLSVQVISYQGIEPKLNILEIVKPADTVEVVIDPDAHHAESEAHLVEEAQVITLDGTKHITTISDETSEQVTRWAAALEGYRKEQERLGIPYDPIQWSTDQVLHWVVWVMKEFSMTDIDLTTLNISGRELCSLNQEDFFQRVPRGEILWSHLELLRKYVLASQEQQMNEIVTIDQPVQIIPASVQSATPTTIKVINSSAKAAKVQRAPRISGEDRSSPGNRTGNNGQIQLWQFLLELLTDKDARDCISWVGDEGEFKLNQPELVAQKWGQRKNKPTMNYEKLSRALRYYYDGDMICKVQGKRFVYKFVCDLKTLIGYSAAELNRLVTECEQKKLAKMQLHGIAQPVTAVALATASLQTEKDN
In short: as §1

ERG = biological target: T4, ERG (Homo sapiens, UniProt P11308 1-479); conditions: protein: recombinant; tags: N-terminal GST; dsDNA, one strand shown
T4 sequence: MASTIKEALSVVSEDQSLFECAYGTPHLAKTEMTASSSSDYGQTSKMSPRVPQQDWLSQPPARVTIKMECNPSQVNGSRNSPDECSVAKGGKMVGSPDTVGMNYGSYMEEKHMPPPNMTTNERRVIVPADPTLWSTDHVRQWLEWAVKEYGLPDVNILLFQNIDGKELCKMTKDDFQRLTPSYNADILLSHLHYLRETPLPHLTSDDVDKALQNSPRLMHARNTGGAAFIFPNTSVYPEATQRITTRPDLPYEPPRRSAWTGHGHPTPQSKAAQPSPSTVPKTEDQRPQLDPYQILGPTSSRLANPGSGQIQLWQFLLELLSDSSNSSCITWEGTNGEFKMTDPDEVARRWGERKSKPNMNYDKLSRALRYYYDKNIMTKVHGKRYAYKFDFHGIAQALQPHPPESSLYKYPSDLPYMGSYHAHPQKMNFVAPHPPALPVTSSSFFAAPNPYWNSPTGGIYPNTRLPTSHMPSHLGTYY
In short: as §1

ELF1 = ELF1 (Homo sapiens, UniProt P32519 1-619); conditions: protein: recombinant; tags: N-terminal GST; dsDNA, one strand shown
In short: as §1

EHF = biological target: T5, EHF (Homo sapiens, UniProt Q9NZC4 1-300); conditions: protein: recombinant; tags: N-terminal GST; dsDNA, one strand shown
T5 sequence: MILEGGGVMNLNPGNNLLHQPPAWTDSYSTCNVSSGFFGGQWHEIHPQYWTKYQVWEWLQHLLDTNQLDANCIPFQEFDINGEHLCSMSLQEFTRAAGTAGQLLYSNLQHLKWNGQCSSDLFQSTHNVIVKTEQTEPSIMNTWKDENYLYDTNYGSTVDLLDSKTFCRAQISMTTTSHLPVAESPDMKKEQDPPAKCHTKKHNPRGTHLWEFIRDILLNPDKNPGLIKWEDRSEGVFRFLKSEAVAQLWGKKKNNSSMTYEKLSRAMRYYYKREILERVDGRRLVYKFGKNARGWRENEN
In short: as §1

SPI1 = SPI1 (Homo sapiens, UniProt P17947 1-270); conditions: protein: recombinant; tags: N-terminal GST; dsDNA, one strand shown
In short: as §1

SPIB = SPIB (Homo sapiens, UniProt Q01892 1-262); conditions: protein: recombinant; tags: N-terminal GST; dsDNA, one strand shown
In short: as §1

ELK3 = biological target: T6, ELK3 (Homo sapiens, UniProt P41970 1-407); conditions: protein: recombinant; tags: N-terminal GST; dsDNA, one strand shown
T6 sequence: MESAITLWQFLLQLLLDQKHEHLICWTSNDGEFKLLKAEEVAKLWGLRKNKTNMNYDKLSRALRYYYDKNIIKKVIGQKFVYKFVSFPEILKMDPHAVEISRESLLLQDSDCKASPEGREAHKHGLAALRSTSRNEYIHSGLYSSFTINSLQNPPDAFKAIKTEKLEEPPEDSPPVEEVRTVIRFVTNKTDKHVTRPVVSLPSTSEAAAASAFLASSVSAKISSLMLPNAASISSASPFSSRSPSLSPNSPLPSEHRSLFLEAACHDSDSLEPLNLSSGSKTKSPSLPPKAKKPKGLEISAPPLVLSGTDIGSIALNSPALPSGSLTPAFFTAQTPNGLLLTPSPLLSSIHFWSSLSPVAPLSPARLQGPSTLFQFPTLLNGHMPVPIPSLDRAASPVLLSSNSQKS
In short: as §1

FEV = biological target: T7, FEV (Homo sapiens, UniProt Q99581 1-238); conditions: protein: recombinant; tags: N-terminal GST; dsDNA, one strand shown
T7 sequence: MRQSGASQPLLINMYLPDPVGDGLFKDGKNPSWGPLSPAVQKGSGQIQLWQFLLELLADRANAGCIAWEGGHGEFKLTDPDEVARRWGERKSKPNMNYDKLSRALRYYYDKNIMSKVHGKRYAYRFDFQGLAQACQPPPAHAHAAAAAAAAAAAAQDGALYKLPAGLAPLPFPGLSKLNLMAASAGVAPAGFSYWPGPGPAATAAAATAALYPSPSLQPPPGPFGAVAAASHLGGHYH
In short: as §1

ETV5 = ETV5 (Homo sapiens, UniProt P41161 1-510); conditions: protein: recombinant; tags: N-terminal GST; dsDNA, one strand shown
In short: as §1

HSF1 = HSF1 (Homo sapiens, UniProt Q00613 1-529); conditions: protein: recombinant; tags: N-terminal GST; chain copies: 3; dsDNA, one strand shown
In short: as §1

SPIC = biological target: T8, SPIC (Homo sapiens, UniProt Q8N5J4 1-248); conditions: protein: recombinant; tags: N-terminal GST; dsDNA, one strand shown
T8 sequence: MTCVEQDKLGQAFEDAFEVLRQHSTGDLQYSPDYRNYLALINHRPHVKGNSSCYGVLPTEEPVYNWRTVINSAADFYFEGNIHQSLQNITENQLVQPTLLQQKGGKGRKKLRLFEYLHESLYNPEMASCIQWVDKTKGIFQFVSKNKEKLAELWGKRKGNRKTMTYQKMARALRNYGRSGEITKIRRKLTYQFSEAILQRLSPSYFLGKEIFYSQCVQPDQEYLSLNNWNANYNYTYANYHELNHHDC
In short: as §1

ELF4 = ELF4 (Homo sapiens, UniProt Q99607 1-663); conditions: protein: recombinant; tags: N-terminal GST; dsDNA, one strand shown
In short: as §1

ELK4 = biological target: T9, ELK4 (Homo sapiens, UniProt P28324-2 1-405); conditions: protein: recombinant; tags: N-terminal GST; dsDNA, one strand shown
T9 sequence: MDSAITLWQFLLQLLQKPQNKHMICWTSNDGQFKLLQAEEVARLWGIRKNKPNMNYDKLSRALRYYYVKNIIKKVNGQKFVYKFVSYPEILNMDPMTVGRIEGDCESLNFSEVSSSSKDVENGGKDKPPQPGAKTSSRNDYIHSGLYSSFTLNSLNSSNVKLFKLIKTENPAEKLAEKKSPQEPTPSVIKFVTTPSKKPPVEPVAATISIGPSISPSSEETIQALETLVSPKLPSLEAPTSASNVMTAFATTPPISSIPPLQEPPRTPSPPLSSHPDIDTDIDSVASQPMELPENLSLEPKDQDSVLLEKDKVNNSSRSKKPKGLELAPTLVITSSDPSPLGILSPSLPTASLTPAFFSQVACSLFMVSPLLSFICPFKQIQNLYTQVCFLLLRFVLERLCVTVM
In short: as §1

ETV2 = biological target: T10, ETV2 (Homo sapiens, UniProt O00321 1-342); conditions: protein: recombinant; tags: N-terminal GST; dsDNA, one strand shown
T10 sequence: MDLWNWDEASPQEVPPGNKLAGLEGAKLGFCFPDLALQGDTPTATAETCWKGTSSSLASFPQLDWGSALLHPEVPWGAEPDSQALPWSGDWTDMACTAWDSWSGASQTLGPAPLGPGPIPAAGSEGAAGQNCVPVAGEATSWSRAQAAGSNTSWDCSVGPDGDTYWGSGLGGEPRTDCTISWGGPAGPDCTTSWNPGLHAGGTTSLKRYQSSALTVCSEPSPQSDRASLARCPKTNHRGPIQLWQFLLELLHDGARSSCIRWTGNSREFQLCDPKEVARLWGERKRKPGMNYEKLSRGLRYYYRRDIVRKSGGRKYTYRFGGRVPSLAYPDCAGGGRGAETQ
In short: as §1

ELF3 = biological target: T11, ELF3 (Homo sapiens, UniProt P78545 1-371); conditions: protein: recombinant; tags: N-terminal GST; dsDNA, one strand shown
T11 sequence: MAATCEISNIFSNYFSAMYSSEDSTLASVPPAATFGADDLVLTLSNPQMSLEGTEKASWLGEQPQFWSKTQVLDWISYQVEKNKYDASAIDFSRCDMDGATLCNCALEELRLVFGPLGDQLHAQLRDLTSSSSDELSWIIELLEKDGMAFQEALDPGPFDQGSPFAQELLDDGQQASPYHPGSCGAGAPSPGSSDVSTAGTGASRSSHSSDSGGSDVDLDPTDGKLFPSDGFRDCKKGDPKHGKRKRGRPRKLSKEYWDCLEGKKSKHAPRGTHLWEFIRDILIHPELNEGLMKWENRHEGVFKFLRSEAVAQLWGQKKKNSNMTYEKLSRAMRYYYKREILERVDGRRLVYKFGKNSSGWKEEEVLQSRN
In short: as §1

CRX = CRX (Homo sapiens, UniProt O43186 1-299); conditions: protein: recombinant; tags: N-terminal GST; dsDNA, one strand shown
In short: as §1

ETV1 = ETV1 (Homo sapiens, UniProt P50549 1-477); conditions: protein: recombinant; tags: N-terminal GST; dsDNA, one strand shown
In short: as §1

ETV1, sequence (P50549 whole entry): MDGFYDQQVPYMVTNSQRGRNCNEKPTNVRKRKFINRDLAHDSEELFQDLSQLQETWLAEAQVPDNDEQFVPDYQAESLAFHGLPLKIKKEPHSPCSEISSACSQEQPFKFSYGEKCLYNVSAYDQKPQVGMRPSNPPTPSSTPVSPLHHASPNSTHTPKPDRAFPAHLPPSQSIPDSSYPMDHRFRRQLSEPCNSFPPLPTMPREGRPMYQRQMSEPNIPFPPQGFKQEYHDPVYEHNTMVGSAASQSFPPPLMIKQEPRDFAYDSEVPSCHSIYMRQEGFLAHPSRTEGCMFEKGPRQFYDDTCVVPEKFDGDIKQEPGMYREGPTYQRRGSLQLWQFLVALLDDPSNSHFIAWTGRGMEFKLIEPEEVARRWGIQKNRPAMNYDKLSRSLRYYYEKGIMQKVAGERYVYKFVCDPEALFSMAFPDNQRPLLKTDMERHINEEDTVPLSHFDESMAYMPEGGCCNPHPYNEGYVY
ELF4, sequence (Q99607 whole entry): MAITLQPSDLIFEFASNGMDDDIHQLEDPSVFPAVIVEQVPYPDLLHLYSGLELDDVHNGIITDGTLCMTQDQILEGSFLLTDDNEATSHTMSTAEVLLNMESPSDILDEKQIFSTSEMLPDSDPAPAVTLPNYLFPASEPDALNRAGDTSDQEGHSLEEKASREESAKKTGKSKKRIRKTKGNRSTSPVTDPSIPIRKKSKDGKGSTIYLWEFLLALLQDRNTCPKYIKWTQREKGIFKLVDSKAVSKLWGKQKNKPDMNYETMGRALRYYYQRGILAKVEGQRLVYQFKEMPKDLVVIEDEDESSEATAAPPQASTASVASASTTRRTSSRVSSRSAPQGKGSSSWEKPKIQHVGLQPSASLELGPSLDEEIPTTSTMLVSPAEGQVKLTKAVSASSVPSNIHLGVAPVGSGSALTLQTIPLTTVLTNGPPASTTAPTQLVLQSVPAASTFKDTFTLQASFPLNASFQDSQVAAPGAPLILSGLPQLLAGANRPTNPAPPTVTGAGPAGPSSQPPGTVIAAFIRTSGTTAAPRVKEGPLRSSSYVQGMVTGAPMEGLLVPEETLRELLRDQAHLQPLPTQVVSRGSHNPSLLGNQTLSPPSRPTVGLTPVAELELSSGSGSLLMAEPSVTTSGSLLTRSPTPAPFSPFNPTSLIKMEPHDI
CRX, sequence (O43186 whole entry): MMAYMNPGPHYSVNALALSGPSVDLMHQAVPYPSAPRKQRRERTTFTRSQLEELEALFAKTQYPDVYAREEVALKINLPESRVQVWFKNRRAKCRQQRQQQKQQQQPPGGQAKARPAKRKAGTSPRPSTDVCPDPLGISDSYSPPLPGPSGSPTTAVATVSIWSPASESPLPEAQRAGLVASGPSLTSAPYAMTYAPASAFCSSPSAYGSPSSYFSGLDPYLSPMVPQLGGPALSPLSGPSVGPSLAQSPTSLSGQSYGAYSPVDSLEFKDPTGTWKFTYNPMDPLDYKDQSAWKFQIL
HSF1, sequence (Q00613 whole entry): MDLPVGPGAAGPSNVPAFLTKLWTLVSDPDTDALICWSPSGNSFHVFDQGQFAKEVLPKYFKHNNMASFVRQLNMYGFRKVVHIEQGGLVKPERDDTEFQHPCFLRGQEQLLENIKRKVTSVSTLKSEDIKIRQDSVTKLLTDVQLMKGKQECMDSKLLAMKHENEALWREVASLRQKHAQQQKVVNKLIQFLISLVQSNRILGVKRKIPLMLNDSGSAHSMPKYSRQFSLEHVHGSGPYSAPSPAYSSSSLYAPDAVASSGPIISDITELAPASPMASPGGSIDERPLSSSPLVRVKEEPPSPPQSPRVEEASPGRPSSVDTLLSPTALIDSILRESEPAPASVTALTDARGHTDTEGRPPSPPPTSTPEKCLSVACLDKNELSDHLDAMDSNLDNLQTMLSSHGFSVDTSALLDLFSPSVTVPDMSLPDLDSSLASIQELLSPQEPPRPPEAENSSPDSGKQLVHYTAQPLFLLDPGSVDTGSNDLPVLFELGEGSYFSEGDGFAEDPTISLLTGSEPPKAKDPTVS
ETV5, sequence (P41161 whole entry): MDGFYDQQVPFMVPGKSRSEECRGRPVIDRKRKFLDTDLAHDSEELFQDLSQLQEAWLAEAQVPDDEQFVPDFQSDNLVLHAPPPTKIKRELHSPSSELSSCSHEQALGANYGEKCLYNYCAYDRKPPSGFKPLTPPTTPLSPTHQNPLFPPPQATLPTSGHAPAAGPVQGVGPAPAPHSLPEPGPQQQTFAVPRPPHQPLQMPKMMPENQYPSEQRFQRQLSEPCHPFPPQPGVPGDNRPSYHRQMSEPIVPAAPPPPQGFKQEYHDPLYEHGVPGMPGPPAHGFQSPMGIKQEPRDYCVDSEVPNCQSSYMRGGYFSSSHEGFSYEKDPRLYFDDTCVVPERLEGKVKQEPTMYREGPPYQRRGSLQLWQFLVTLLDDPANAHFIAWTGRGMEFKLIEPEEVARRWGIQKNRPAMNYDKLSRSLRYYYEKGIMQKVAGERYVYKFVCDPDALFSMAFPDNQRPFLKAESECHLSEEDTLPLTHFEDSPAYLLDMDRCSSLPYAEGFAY
SPIB, sequence (Q01892 whole entry): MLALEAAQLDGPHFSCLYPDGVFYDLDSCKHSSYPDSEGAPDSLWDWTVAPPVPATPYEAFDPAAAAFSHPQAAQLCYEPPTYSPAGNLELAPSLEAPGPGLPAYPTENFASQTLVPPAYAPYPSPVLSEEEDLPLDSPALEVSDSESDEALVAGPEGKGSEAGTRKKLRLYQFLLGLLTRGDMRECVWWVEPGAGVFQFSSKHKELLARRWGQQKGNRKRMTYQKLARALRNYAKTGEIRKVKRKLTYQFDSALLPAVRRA
ELF1, sequence (P32519 whole entry): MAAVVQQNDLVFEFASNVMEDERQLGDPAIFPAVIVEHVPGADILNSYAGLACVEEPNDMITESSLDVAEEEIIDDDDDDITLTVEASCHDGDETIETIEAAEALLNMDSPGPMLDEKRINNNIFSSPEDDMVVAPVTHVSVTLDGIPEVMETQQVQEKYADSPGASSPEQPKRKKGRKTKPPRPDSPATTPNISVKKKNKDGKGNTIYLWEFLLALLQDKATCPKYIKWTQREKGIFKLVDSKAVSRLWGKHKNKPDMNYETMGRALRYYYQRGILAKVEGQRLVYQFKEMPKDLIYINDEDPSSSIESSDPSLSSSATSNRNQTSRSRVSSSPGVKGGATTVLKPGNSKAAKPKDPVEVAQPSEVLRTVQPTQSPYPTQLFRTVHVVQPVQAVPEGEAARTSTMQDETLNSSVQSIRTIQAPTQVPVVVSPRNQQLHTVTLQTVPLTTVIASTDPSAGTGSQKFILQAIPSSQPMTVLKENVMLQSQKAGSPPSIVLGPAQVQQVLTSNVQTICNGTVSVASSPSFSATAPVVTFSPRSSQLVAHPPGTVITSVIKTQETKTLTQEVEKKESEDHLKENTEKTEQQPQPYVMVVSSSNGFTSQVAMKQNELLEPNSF

Sequence: GCTCCT
- binding signal (FLI1): 1.54 fold enrichment (6-mer frequency, TF over GST control)
- binding signal (ELK1): 1.39 fold enrichment (6-mer frequency, TF over GST control)
- binding signal (GABPA): 1.52 fold enrichment (6-mer frequency, TF over GST control)
- binding signal (ERG): 1.32 fold enrichment (6-mer frequency, TF over GST control)
- binding signal (ELF1): 1.45 fold enrichment (6-mer frequency, TF over GST control)
- binding signal (EHF): 1.41 fold enrichment (6-mer frequency, TF over GST control)
- binding signal (SPI1): 1.4 fold enrichment (6-mer frequency, TF over GST control)
- binding signal (SPIB): 1.46 fold enrichment (6-mer frequency, TF over GST control)
- binding signal (ELK3): 1.33 fold enrichment (6-mer frequency, TF over GST control)
- binding signal (FEV): 1.46 fold enrichment (6-mer frequency, TF over GST control)
- binding signal (ETV5): 1.4 fold enrichment (6-mer frequency, TF over GST control)
- binding signal (HSF1): 1.29 fold enrichment (6-mer frequency, TF over GST control)
- binding signal (SPIC): 1.44 fold enrichment (6-mer frequency, TF over GST control)
- binding signal (ELF4): 1.51 fold enrichment (6-mer frequency, TF over GST control)
- binding signal (ELK4): 1.33 fold enrichment (6-mer frequency, TF over GST control)
- binding signal (ETV2): 1.57 fold enrichment (6-mer frequency, TF over GST control)
- binding signal (ELF3): 1.57 fold enrichment (6-mer frequency, TF over GST control)
- binding signal (CRX): 1.34 fold enrichment (6-mer frequency, TF over GST control)
- binding signal (ETV1): 1.46 fold enrichment (6-mer frequency, TF over GST control)
